According to the supplement of paper PMC3334620:
Over roughly 33,000 sequences, “E-score (-0.5 to 0.5)” has its median near -0.0059; the highest 2% begin near 0.26. The sample holds the highest values, similar sequences and a random draw of the others, so the mix is not that of the screen.

molecular target: T1, Cin5 (UniProt P40917); assay: PBM E-score (8-mer binding enrichment) (E-score (-0.5 to 0.5)); higher = stronger / more preferred TF binding; details: protein concentration: 100 nM; construct: GST-full length
T1 sequence: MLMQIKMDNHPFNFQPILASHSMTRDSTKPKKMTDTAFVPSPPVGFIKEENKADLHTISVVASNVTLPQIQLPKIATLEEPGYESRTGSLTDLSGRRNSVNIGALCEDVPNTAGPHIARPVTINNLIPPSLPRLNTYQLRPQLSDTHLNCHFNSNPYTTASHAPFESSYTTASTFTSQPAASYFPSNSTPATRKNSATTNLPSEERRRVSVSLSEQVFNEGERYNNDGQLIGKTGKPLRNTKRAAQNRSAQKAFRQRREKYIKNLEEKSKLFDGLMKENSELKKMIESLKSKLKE
In short: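 Full-length yeast transcription factors or their DNA-binding domains, GST-tagged and expressed with PURExpress, were applied at about 100-200 nM to universal all-10-mer Agilent arrays. These arrays had been made double-stranded by primer extension on fresh or once-stripped slides. Detection used fluorescent anti-GST, normalisation used masliner, and E-scores for ungapped eight-base words pooled with reverse complements came from the Universal PBM Analysis Suite.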

Sequence | PBM E-score
CAATAGGC | -0.0915
ATCCGGAT | 0.259
GATCAACA | -0.0699
CTGCTGAA | -0.212
TAATGTAA | 0.33
ATAGGTCA | 0.0611
TATGTAAA | 0.286
GGCGGGTA | -0.194
ACTAAGCA | 0.241
GAGGGGGA | -0.324
CTAGGTTA | 0.118
CGCAACTC | 0.103
ATAAGCAT | 0.118
CCAAAATA | 0.113
ACCAATAG | -0.123
GTGATGAA | 0.0186
ATACCATG | 0.0359
CGGCTTAC | 0.358
CACGATAG | 0.139
ATGCATCG | 0.098
AGATGTAA | 0.169
ATTATGTC | 0.27
AGTCGGCA | -0.0519
ATCATGAT | 0.098
ATAAATCA | 0.185

Sequence | PBM E-score
AAACATAA | 0.199
AGATATGG | 0.26
ATAAAGTC | 0.113
ACCAAGCC | -0.172
AAGCTTAT | 0.231
ACCGAAGA | 0.0871
CCGTTACG | 0.0353
TTACGCAA | 0.306
GGTACGTA | -0.032
ATGGAATC | 0.242
ACAATACG | 0.05
ACTTGTAC | 0.00779
CATCTGCC | -0.0681
TGTATTAA | 0.202
CATCGTAA | 0.0929
AGTATTAC | 0.27
ATGATATC | 0.167
ACATATTA | 0.266
CTTGCTTA | 0.229
AAAACTAA | 0.275
ACTGTAAG | 0.143
ATAAATTC | 0.0845
ATTAATTC | 0.238
CTGCATTA | -0.154
CACGGGCC | -0.296

Sequence | PBM E-score
GGCCAGGA | -0.0739
GTTAGCTA | 0.0147
AGCCTTGC | -0.0563
GAGGTTAA | -0.0963
ATACATAC | 0.0724
GGCGGAAA | 0.088
TAACATAA | 0.317
GTGCAAAA | -0.037
GCACTTAC | 0.112
TCTTACCA | -0.0191
GATTAAGA | 0.104
CAGCCGCC | -0.0669
GGGAAATA | 0.0795
AAGGATAG | 0.0333
AAGATATA | 0.152
TGATTACA | 0.301
ACTATAGG | -0.0568
AATGATTA | 0.335
AAAAGGAC | 0.0428
CAGACAAC | 0.0843
CTCCGCCC | -0.173
CCGTAAAC | 0.072
GAGACGAA | 0.0297
AATACAAG | 0.294
CCCCGGGC | -0.282

Sequence | PBM E-score
ATAATCGA | 0.178
ATTAGATG | 0.239
CCATTATC | 0.0699
GAAAGATA | 0.31
AAATTACC | 0.123
AAGGGGAG | -0.252
AATATATG | 0.248
AGGCGGAA | -0.0282
CTATTACC | -0.0809
GTGGAAAA | 0.0919
ATCACCTG | 0.148
ACGCTTAC | 0.269
TAAGCTGA | 0.267
TATATTGA | 0.287
AGGACCCG | -0.169
CTTACCGA | 0.0713
TCTATTAA | 0.109
CAACGTAA | 0.204
AAGGGCGA | -0.241
TCCCAGAA | -0.129
AGCTATTG | 0.01
CTTCAAAA | 0.0157
GATATGGA | 0.244
CTTATACA | 0.0656
GCAACATA | 0.0111

Sequence | PBM E-score
CACTATCG | 0.0597
TAATATAA | 0.355
CCAGTTAA | 0.134
GTGAGATA | 0.164
ATAATTTG | 0.208
CCCGTTTA | 0.069
CTAATCAC | 0.248
CCCAGAAG | -0.167
AGTAATCC | 0.243
CTGCCCGA | -0.00627
ATAATTAA | 0.303
GTACAGCA | -0.134
CTAATTAC | 0.24
AGTATAAC | -0.129
GTGCATCA | 0.00241
ACACGTAC | -0.0415
TCGGAACA | 0.29
TAAGCAGA | 0.306
ACGCAATA | 0.209
TGCTTAAA | 0.102
CGTGCCTA | -0.177
CCATAATA | 0.226
AGATTACA | 0.286
AGCTCATG | -0.0196
GGCTTACC | 0.169

Sequence | PBM E-score
ACGTAACC | 0.262
ATAGTAAA | 0.198
AAGTTGTA | 0.178
GAATATAC | 0.195
ACCAATAC | 0.104
GGGGTGTA | -0.208
AGTTTCTG | 0.0528
AGGAATGA | 0.0586
ATGCCCTA | -0.0594
GCGATTCA | 0.0512
CGGGATTA | 0.294
GGCTGAGA | -0.0327
AAAAGTTT | 0.00197
ATAAATAC | 0.279
GCAGATAA | 0.0212
CTGATGAA | 0.0259
ACATAATA | 0.364
CAGGTCCC | -0.187
AATCAAAC | 0.326
ACTTACTA | 0.108
GAATAATA | 0.291
ATATTAAT | 0.362
ACCTAAGC | 0.327
GCTCTTAC | 0.021
CATGGTAA | 0.0768

Sequence | PBM E-score
GAAGAATC | 0.00251
ATTACGGA | 0.322
CATATATG | 0.114
ACGATTAC | 0.295
ACGTATCA | 0.156
AAACATAG | -0.0763
AAGAGCCG | -0.187
GATATGTA | 0.189
CTCTGAGC | -0.2
AACGTAAC | 0.217
CTGATAAC | -0.054
AATCATCA | 0.229
CGACATCA | 0.137
CATGGCTA | 0.037
GATGATTA | 0.23
GAGTATCA | -0.0396
ACTCTGGG | -0.0166
AATGCATT | 0.259
TCTGCACA | -0.00335
ATTCCACG | 0.0808
CACATAAG | 0.109
AAGAGAAA | -0.0461
